Compound activity deposited in PubChem by National Center for Advancing Translational Sciences (NCATS).
Pf growth 48h: Primary qHTS for delayed death inhibitors of the malarial parasite plastid, 48 hour incubation; 310,000 tested, 5.9% active; P. falciparum luciferase growth in erythrocytes, 48 h; Potency, µM (highest dose often 28.7 µM), actives largely listed as inhibitors
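A one-generation exposure of luciferase-tagged malaria parasites in RPMI 1640/Albumax erythrocyte culture, 37 C and 5% CO2. Inhibition is inferred from decreased luminescence after adding detection reagent.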
HCV inh: qHTS Assay for Inhibitors of Hepatitis C Virus (HCV) | Huh7.5.1 HCVcc-Cre infection, luciferase reporter, 44 h | Potency, µM (series often up to 41.8 µM), hits mostly inhibitors | 340,000 tested, 3.4% active | AID 651820, 2012
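Whole-lifecycle infectious HCVcc-Cre system; cells 1,000/well, compound then virus (~0.5 moi) added 4 h after plating, 44 h culture. Luciferase read 15 sec following 15 min substrate incubation, room temp.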
AMA1-RON2 inh: qHTS for Inhibitors of AMA1-RON; Towards Development of Antimalarial Drug Lead: Primary Screen | 360,000 tested, 0.2% active | AID 720542, 2013 | Plasmodium falciparum AMA1 (3D7) - RON2 peptide interaction | AlphaScreen AMA1-biotinylated RON2 peptide binding | Potency, µM (series often up to 58.2 µM), most hits filed as inhibitors; further: nearly all actives have a fitted effect of over 45% in size
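AMA1 (3D7) with his tag at 25 nM final met compounds first, then biotinylated RON2 peptide at 25 nM; detection used donor plus acceptor beads, 10 µg/mL apiece, read by AlphaScreen after 30 min at room temperature.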
SARS PLpro yeast: qHTS of Yeast-based Assay for SARS-CoV PLP; S. cerevisiae expressing SARS-CoV PLpro, growth rescue; Potency, µM (titrated, usually from 32.9 µM), most hits filed as activators; 330,000 tested, 0.19% active; calls by dose curve; further: nearly all actives have a fitted effect of over 55% in size
Pf growth 96h: Primary qHTS for delayed death inhibitors of the malarial parasite plastid, 96 hour incubation | P. falciparum luciferase reporter growth, 96 h | Potency, µM (titrated, usually from 28.7 µM), actives largely listed as inhibitors | 320,000 tested, 6.9% active
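Two parasite generations (96 h, 37 C, 5% CO2) of compound exposure in infected erythrocytes (0.05% parasitemia, 2% hematocrit). Luciferase-reporter P. falciparum; decreased luminescence indicates inhibited growth, aimed at apicoplast-acting delayed death.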
NS1 inh: qHTS Assay for Inhibitors of Influenza NS1 Protein Function. 270,000 tested, 0.4% active. Potency, µM (doses to about 46.1 µM); calls by dose curve; further: actives are rising curves; nearly all actives have a fitted effect of over 50% in size
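Compounds were scored for reversing the slow growth caused by influenza A NS1 in S. cerevisiae, measured by optical density at 600 nm. Assay medium contained 2% galactose at pH 6.0; NS1-free yeast of the same strain were the positive control.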
Of the large screens only hits and unclear results are named; the others gave an inactive call. Compounds with a hit are over-represented: about 12% of the library has one in this group of screens. Unless noted, the call rests on the fitted dose curve; in most records, active means well fitted curve in the direction sought with a large enough effect; inconclusive means small, poorly fitted or top-dose-only effect, or another doubt; inactive means no such curve, though single readings can be large; an effect the other way counts as inactive or inconclusive.

Cc1cc(-c2ccccc2)n2nc(C)c(C#N)c2n1	HCV inh inconclusive
COCCNC(=S)N=Nc1c(O)[nH]c2ccc([N+](=O)[O-])cc12	Pf growth 48h inconclusive, Pf growth 96h inconclusive
OCC1O[C@H](OC2C(CO)O[C@@](O)(CO)C2O)C(O)C(O)C1O (stereo partly specified)	none (no result: HCV inh, AMA1-RON2 inh, SARS PLpro yeast, NS1 inh)
Cc1nn2c(N3CCN(c4ccccn4)CC3)cc(C(C)C)nc2c1-c1ccccc1	Pf growth 48h 3.3µM, HCV inh inconclusive, Pf growth 96h inconclusive
CC(C)(C)N1C(=O)[C@H]2[C@@H](c3ccc(Br)cc3)N3C(=O)N(c4cccc(Cl)c4)C(=O)[C@@]3(Cc3ccccc3)[C@H]2C1=O	Pf growth 48h 3.29µM, Pf growth 96h 4.65µM (no result: NS1 inh)
CCN(CC)CCNC(=O)c1ccc(NC(=O)c2cn(-c3ccc(F)cc3)nc2-c2cccc(OC)c2)cc1	Pf growth 48h 1.9µM, HCV inh inconclusive, Pf growth 96h 1µM
O=C1NCCc2c1[nH]c1ccccc21	none
CCOC(=O)Cc1ccc(NC(=O)c2ccc(C(C)(C)C)cc2)cc1	Pf growth 48h 4.15µM, HCV inh 7.08µM (no result: Pf growth 96h)
Cc1cccnc1Nc1nc(-c2ccccn2)cs1	Pf growth 48h inconclusive, HCV inh inconclusive (no result: Pf growth 96h)
COc1ccccc1N=Nc1ccc(O)c2ncccc12	Pf growth 48h 2.9µM, HCV inh 2.2µM
OCCC1CN(Cc2cc3c(cc2Cl)OCO3)CCN1Cc1ccccc1 (stereo unspecified)	Pf growth 48h inconclusive, Pf growth 96h 10µM
O=C(O)[C@@H](O)[C@@H](O)C1[O][Sb][O][C@@H]1CO (stereo partly specified)	none (no result: Pf growth 48h, HCV inh, AMA1-RON2 inh, SARS PLpro yeast, Pf growth 96h)
Cc1cc(Br)c(NC(=O)COC(=O)CC2CC3CCC2C3)c(Br)c1 (stereo unspecified)	none (no result: Pf growth 48h, Pf growth 96h, NS1 inh)
CCOc1ccc(CCNC(=O)COC(=O)c2cc([N+](=O)[O-])ccc2N2CCOCC2)cc1OCC	Pf growth 48h inconclusive, HCV inh inconclusive, Pf growth 96h 9.3µM
CCN(CC)C(=O)c1ccc(Oc2ccc([N+](=O)[O-])cc2Cl)cc1	HCV inh inconclusive, Pf growth 96h inconclusive
Cc1cc(C(=O)COc2ccccc2Cl)c(C)n1-c1ccc2c(c1)OCO2	Pf growth 48h inconclusive, Pf growth 96h 8.3µM
Cc1ccc(C(C#N)c2ccc3c(C(F)(F)F)cc(C(F)(F)F)nc3n2)cc1 (stereo unspecified)	Pf growth 48h inconclusive, HCV inh 10µM, AMA1-RON2 inh inconclusive, Pf growth 96h 1.7µM
O=C1N/C(=N\N=C\c2cccs2)SC1Cc1ccc(Cl)cc1 (stereo unspecified)	Pf growth 48h inconclusive, Pf growth 96h 0.74µM
COCCCN(C(C)=O)c1nc(-c2ccccc2)cs1	HCV inh 13µM, AMA1-RON2 inh inconclusive, Pf growth 96h inconclusive
O=C(CCc1ccccc1)Nc1cccnc1Cl	none
CC(C)(C)c1ccc(NC(=O)N2CCCN(c3ccc([N+](=O)[O-])cn3)CC2)cc1	Pf growth 48h 8.3µM, Pf growth 96h inconclusive
C/C(=N\Nc1cc(C)nc(NCc2ccccc2)n1)c1cccc([N+](=O)[O-])c1	Pf growth 48h inconclusive, HCV inh 2µM, Pf growth 96h inconclusive
Cc1ccc(NS(=O)(=O)c2c(C)[nH]c(C)c2C(=O)N2CCCCC2)cc1F	none
CC[C@H]1OC(=O)C[C@@H](O)[C@H](C)[C@@H](O[C@@H]2O[C@H](C)C[C@H](N(C)C)[C@H]2O)[C@@H](CC=O)C[C@@H](C)C(=O)C=C[C@]2(C)O[C@H]2[C@@H]1C	Pf growth 48h 4.7µM, Pf growth 96h 0.33µM (no result: HCV inh, AMA1-RON2 inh)
Cc1cc(C)nc(-n2nc(C)cc2NC(=O)CN2CCC(C)CC2)n1	Pf growth 48h inconclusive, Pf growth 96h 2.3µM
COc1ccccc1NC(=O)CS(=O)(=O)c1cn(CC(=O)N2CCCC2)c2ccccc12	none
CCCC(O)(c1ccc(Cl)cc1)C(CN1CCOCC1)c1ccccc1 (stereo unspecified)	HCV inh inconclusive, Pf growth 96h inconclusive (no result: Pf growth 48h)
Cc1cc(C)c2nc(NCCCNC(=S)NCCCN(C)C)c(C#N)cc2c1	Pf growth 48h inconclusive, HCV inh 11µM (no result: NS1 inh)
CC(C)Oc1cc(N)c(Cl)cc1Cl	none (no result: NS1 inh)
C/C=C/C(=O)Nc1cccc(C2=NOC3(C2)C[C@H](C(N)=O)N(C(=O)c2ccccc2C(=O)c2ccccc2)C3)c1 (stereo partly specified)	Pf growth 48h 9.3µM, Pf growth 96h 12µM (no result: HCV inh, AMA1-RON2 inh)
O=C(NCc1ccccc1)C1=C[C@@H](c2ccccc2)C[C@@H](OCc2ccc(CO)cc2)O1	Pf growth 48h inconclusive, HCV inh inconclusive, Pf growth 96h 9.3µM
N#Cc1nc(Cc2cccc3ccccc23)oc1N1CCN(c2ccccc2)CC1	none (no result: Pf growth 48h)
O=C(CCN1CCN(c2ccccc2)CC1)Nc1cccc(Br)c1	Pf growth 48h inconclusive, Pf growth 96h inconclusive
CC(=O)c1ccc(OC(=O)/C=C/c2ccccc2)cc1	Pf growth 96h 10µM
Cc1ccc(C2C(C(=O)O)c3ccccc3C(=O)N2C)o1 (stereo unspecified)	HCV inh inconclusive (no result: Pf growth 96h)
O=C(c1ccccc1)N(C(=O)c1ccccc1)c1ncnc2c1C(c1ccccc1)c1c(ccc3ccccc13)O2 (stereo unspecified)	Pf growth 48h inconclusive (no result: HCV inh, AMA1-RON2 inh, NS1 inh)
COc1cc(S(=O)(=O)NCc2ccccn2)c(OC)cc1Cl	Pf growth 96h 9.3µM
CC(=O)CCC(=O)N1CCC(n2nccc2NC(=O)c2ccccc2C)CC1	none (no result: HCV inh)
Cc1cc(Cl)ccc1OCC(=O)NNC(=O)c1cnccn1	Pf growth 48h inconclusive, Pf growth 96h 8.3µM (no result: NS1 inh)
Nc1nonc1-n1nnc(C(=O)N/N=C/c2ccccn2)c1-c1ccccc1	none
